Several values for one entry are separate records, joined by “and”; a condition that tells them apart may be missing. Identical values can stand only once. Among all 5,500 compounds or so, about 2,000 (36%) were called active. About 18% were inconclusive and are not listed. Rule as the data show it: active = normalized growth mostly below about 0.91 (no sharp cut-off); inconclusive = no clear call, values can overlap the other calls; inactive = mostly above about 0.92. Some of the results follow.
Test: chemical genetic growth profiling, strain panel (AID 1159580);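 also: tested at 20 µM; growth read once vehicle control cultures reached saturation at 30 °C; 1 = growth at the plate median or of vehicle wells; lower values mean less growth of the strain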
Conditions: growth OD
[1] = S. cerevisiae deletion strains, locus YBR021W, strain FUR4, hits give low values
[2] = S. cerevisiae deletion strains, locus YBR229C, strain ROT2, hits give low values
[3] = S. cerevisiae deletion strains, locus YCL029C, strain bik1, hits give low values
[4] = S. cerevisiae deletion strains, locus YDL035C, strain GPR1, hits give low values
[5] = S. cerevisiae deletion strains, locus YDL074C, strain BRE1, hits give low values
[6] = S. cerevisiae deletion strains, locus YDL101C, strain DUN1, hits give low values
[7] = S. cerevisiae deletion strains, locus YDL134C, strain PPH21, hits give low values
[8] = S. cerevisiae deletion strains, locus YDL185W, strain tfp1, hits give low values
[9] = S. cerevisiae deletion strains, locus YDL192W, strain arf1, hits give low values
[10] = S. cerevisiae deletion strains, locus YDR101C, strain arx1, hits give low values
[11] = S. cerevisiae deletion strains, locus YDR162C, strain NBP2, hits give low values
[12] = S. cerevisiae deletion strains, locus YDR318W, strain mcm21, hits give low values
[13] = S. cerevisiae deletion strains, locus YDR388W, hits give low values
[14] = S. cerevisiae deletion strains, locus YDR502C, strain sam2, hits give low values
[15] = S. cerevisiae deletion strains, locus YEL061C, strain CIN8, hits give low values
[16] = S. cerevisiae deletion strains, locus YER110C, hits give low values
[17] = S. cerevisiae deletion strains, locus YER155C, strain BEM2, hits give low values
[18] = S. cerevisiae deletion strains, locus YER167W, strain BCK2, hits give low values
[19] = S. cerevisiae deletion strains, locus YGL078C, strain dbp3, hits give low values
[20] = S. cerevisiae deletion strains, locus YGL086W, strain mad1, hits give low values
[21] = S. cerevisiae deletion strains, locus YGL248W, strain PDE1, hits give low values
[22] = S. cerevisiae deletion strains, locus YGR078C, strain PAC10, hits give low values
[23] = S. cerevisiae deletion strains, locus YGR135W, strain pre9, hits give low values
[24] = S. cerevisiae deletion strains, locus YGR252W, strain gcn5, hits give low values
[25] = S. cerevisiae deletion strains, locus YHR030C, strain SLT2, hits give low values
[26] = S. cerevisiae deletion strains, locus YHR079C, strain IRE1 (second series), hits give low values
[27] = S. cerevisiae deletion strains, locus YHR094C, strain hxt1, hits give low values
[28] = S. cerevisiae deletion strains, locus YHR129C, strain ARP1, hits give low values
[29] = S. cerevisiae deletion strains, locus YHR200W, strain rpn10, hits give low values
[30] = S. cerevisiae deletion strains, locus YIL066C, strain RNR3, hits give low values
[31] = S. cerevisiae deletion strains, locus YIL073C, strain SPO22, hits give low values
[32] = S. cerevisiae deletion strains, locus YIL125W, strain kgd1, hits give low values
[33] = S. cerevisiae deletion strains, locus YIR030C, strain dcg1, hits give low values
[34] = S. cerevisiae deletion strains, locus YJL095W, strain BCK1, hits give low values
[35] = S. cerevisiae deletion strains, locus YJL134W, strain LCB3, hits give low values
[36] = S. cerevisiae deletion strains, locus YJL168C, strain set2, hits give low values
[37] = S. cerevisiae deletion strains, locus YJL187C, strain SWE1 (second series), hits give low values
[38] = S. cerevisiae deletion strains, locus YJR043C, strain POL32, hits give low values
[39] = S. cerevisiae deletion strains, locus YJR075W, strain HOC1, hits give low values
[40] = S. cerevisiae deletion strains, locus YKL009W, strain mrt4, hits give low values
[41] = S. cerevisiae deletion strains, locus YKL068W, hits give low values
[42] = S. cerevisiae deletion strains, locus YKL085W, strain MDH1 (second series), hits give low values
[43] = S. cerevisiae deletion strains, locus YKL085W, strain MDH1, hits give low values
[44] = S. cerevisiae deletion strains, locus YKL190W, strain CNB1, hits give low values
[45] = S. cerevisiae deletion strains, locus YKR001C, strain vps1, hits give low values
[46] = S. cerevisiae deletion strains, locus YLR039C, strain RIC1, hits give low values
[47] = S. cerevisiae deletion strains, locus YLR058C, strain SHM2, hits give low values
[48] = S. cerevisiae deletion strains, locus YLR102C, strain apc9, hits give low values
[49] = S. cerevisiae deletion strains, locus YLR262C, strain YPT6, hits give low values
[50] = S. cerevisiae deletion strains, locus YLR268W, strain sec22, hits give low values
[51] = S. cerevisiae deletion strains, locus YLR330W, strain CHS5, hits give low values
[52] = S. cerevisiae deletion strains, locus YLR342W, strain FKS1 (second series), hits give low values
[53] = S. cerevisiae deletion strains, locus YLR371W, strain rom2, hits give low values
[54] = S. cerevisiae deletion strains, locus YLR418C, strain cdc73, hits give low values
[55] = S. cerevisiae deletion strains, locus YML016C, strain PPZ1, hits give low values
[56] = S. cerevisiae deletion strains, locus YML032C, strain rad52, hits give low values
[57] = S. cerevisiae deletion strains, locus YML124C, strain tub3, hits give low values
[58] = S. cerevisiae deletion strains, locus YMR078C, strain ctf18, hits give low values
[59] = S. cerevisiae deletion strains, locus YMR223W, strain ubp8, hits give low values
[60] = S. cerevisiae deletion strains, locus YMR307W, strain GAS1, hits give low values
[61] = S. cerevisiae deletion strains, locus YNL067W, strain RPL9B, hits give low values
[62] = S. cerevisiae deletion strains, locus YNL153C, strain GIM3, hits give low values
[63] = S. cerevisiae deletion strains, locus YNL233W, strain BNI4, hits give low values
[64] = S. cerevisiae deletion strains, locus YNL250W, strain rad50, hits give low values
[65] = S. cerevisiae deletion strains, locus YNL271C, strain bni1, hits give low values
[66] = S. cerevisiae deletion strains, locus YNL298W, strain CLA4, hits give low values
[67] = S. cerevisiae deletion strains, locus YNL307C, strain MCK1, hits give low values
[68] = S. cerevisiae deletion strains, locus YNL322C, strain KRE1, hits give low values
[69] = S. cerevisiae deletion strains, locus YNR052C, strain pop2, hits give low values
[70] = S. cerevisiae deletion strains, locus YOL012C, strain htz1
[71] = S. cerevisiae deletion strains, locus YOL147C, strain pex11, hits give low values
[72] = S. cerevisiae deletion strains, locus YOR061W, strain CKA2, hits give low values
[73] = S. cerevisiae deletion strains, locus YOR069W, strain VPS5, hits give low values
[74] = S. cerevisiae deletion strains, locus YOR136W, strain idh2, hits give low values
[75] = S. cerevisiae deletion strains, locus YOR144C, strain elg1, hits give low values
[76] = S. cerevisiae deletion strains, locus YOR184W, strain ser1, hits give low values
[77] = S. cerevisiae deletion strains, locus YOR316C, strain cot1, hits give low values
[78] = S. cerevisiae deletion strains, locus YPR119W, strain clb2, hits give low values
[79] = S. cerevisiae deletion strains, locus YPR141C, strain kar3, hits give low values
[80] = S. cerevisiae deletion strains, locus YPR163C, strain tif3, hits give low values
[81] = S. cerevisiae deletion strains, locus YPR167C, strain met16, hits give low values
[82] = S. cerevisiae deletion strains, strain wtn01, hits give low values
[83] = S. cerevisiae strains, strain wild type, hits give low values

Measured: normalized growth

NC(=O)NCC(N)C(=O)O (configuration not stated)
inactive: [1] 1.06 | [2] 1.01 | [3] 0.988 | [4] 1.04 | [5] 1.03 | [6] 1.02 | [7] 1.03 | [8] 0.989 | [9] 1 | [10] 0.975 | [11] 1.04 | [12] 0.999 | [13] 0.983 | [14] 0.984 | [15] 1.01 | [16] 0.978 | [17] 1.01 | [18] 1.02 | [19] 0.995 | [20] 0.994 | [21] 1.02 | [22] 1.03 | [23] 0.995 | [24] 0.987 | [25] 1.01 | [26] 0.983 | [27] 0.975 | [28] 1.02 | [29] 0.986 | [30] 1.03 | [31] 1 | [32] 0.991 | [33] 0.996 | [34] 1.03 | [35] 1.01 | [36] 0.989 | [37] 1.02 | [38] 1.04 | [39] 1.02 | [40] 1 | [41] 0.997 | [42] 1.01 | [43] 1.01 | [44] 1.01 | [45] 0.989 | [46] 1.08 | [47] 1.02 | [48] 0.987 | [49] 1.1 | [50] 0.983 | [51] 1.01 | [52] 1.03 | [53] 0.981 | [54] 0.982 | [55] 1.01 | [56] 0.995 | [57] 0.981 | [58] 0.971 | [59] 0.99 | [60] 1.14 | [61] 1.01 | [62] 1.01 | [63] 1.03 | [64] 1.01 | [65] 0.982 | [66] 0.994 | [67] 0.991 | [68] 1.01 | [69] 0.991 | [70] 0.762 | [71] 0.985 | [72] 1.02 | [73] 1.01 | [74] 0.985 | [75] 0.984 | [76] 0.989 | [77] 0.983 | [78] 0.987 | [79] 0.995 | [80] 0.985 | [81] 0.989 | [82] 0.989 | [83] 1.02

NC(N)=NC(=O)c1nc(Cl)c(N2CCCCCC2)nc1N
active: [70] 2.1 [resistant]
inactive: S. cerevisiae deletion strains, locus YAL013W, strain DEP1, hits give low values 1.01 and 0.962 | S. cerevisiae deletion strains, locus YAL040C, strain CLN3, hits give low values 1.09 | [1] 1.02 | [2] 1.01 | [3] 1.01 | [4] 1 | [5] 0.989 | [6] 1.02 | [7] 1.01 | [8] 1.02 | [9] 1.01 | [10] 1 | S. cerevisiae deletion strains, locus YDR150W, strain NUM1, hits give low values 1.01 | [11] 1.03 | [12] 1.01 | S. cerevisiae deletion strains, locus YDR363W, strain ESC2, hits give low values 0.986 | [13] 1.01 | [14] 1.01 | [15] 1.01 | S. cerevisiae deletion strains, locus YER002W, strain NOP16, hits give low values 1.02 | [16] 1 | [17] 1.01 | [18] 1 | [19] 1.02 | [20] 0.998 | [21] 1.01 | [22] 0.991 | [23] 0.995 | S. cerevisiae deletion strains, locus YGR229C, strain SMI1, hits give low values 1.01 and 0.996 | [24] 0.853 | [25] 1.01 and 1.06 | [26] 1.02 | S. cerevisiae deletion strains, locus YHR079C, strain IRE1, hits give low values 1.06 | [27] 1.01 | [28] 1 | [29] 1.02 | [30] 1.02 | [31] 1.08 | [32] 1.01 | [33] 1.02 | [34] 0.986 and 1.06 | [35] 1.01 | [36] 1.02 | [37] 1.02 | [38] 0.982 | S. cerevisiae deletion strains, locus YJR066W, strain TOR1, hits give low values 1.02 | [39] 0.988 | [40] 0.999 | [41] 1.01 | [42] 1.01 | [43] 1.01 | [44] 1.01 | [45] 1.02 | [46] 1.14 | [47] 1.02 | [48] 1.01 | S. cerevisiae deletion strains, locus YLR113W, strain HOG1, hits give low values 0.973 | [49] 1.16 | [50] 1.02 | [51] 1.02 | [52] 0.887 | [53] 1.03 | [54] 0.91 | [55] 1.01 | [56] 1.01 | [57] 1.01 | [58] 1.01 | [59] 0.999 | S. cerevisiae deletion strains, locus YMR263W, strain SAP30, hits give low values 1.01 and 0.995 | [60] 0.88 | [61] 1 | S. cerevisiae deletion strains, locus YNL128W, strain TEP1, hits give low values 1.02 | [62] 1.01 and 0.97 | S. cerevisiae deletion strains, locus YNL175C, strain NOP13, hits give low values 1.03 | S. cerevisiae deletion strains, locus YNL183C, strain NPR1, hits give low values 1.02 | S. cerevisiae deletion strains, locus YNL197C, strain WHI3, hits give low values 1.07 | S. cerevisiae deletion strains, locus YNL224C, strain SQS1, hits give low values 1.01 | [63] 1 | [64] 1.01 | [65] 1.02 | [66] 1 | [67] 0.989 | [68] 1.01 | [69] 1.02 | S. cerevisiae deletion strains, locus YOL006C, strain TOP1, hits give low values 0.995 | [71] 1 | [72] 1.01 | [73] 1.01 | S. cerevisiae deletion strains, locus YOR083W, strain WHI5 (second series), hits give low values 0.979 | [74] 1.02 | [75] 1.01 | [76] 1.02 | S. cerevisiae deletion strains, locus YOR231W, strain MKK1, hits give low values 1.02 | [77] 1.01 | S. cerevisiae deletion strains, locus YPL055C, strain LGE1, hits give low values 1.01 and 0.902 | S. cerevisiae deletion strains, locus YPL241C, strain CIN2, hits give low values 1.01 | S. cerevisiae deletion strains, locus YPL256C, strain CLN2, hits give low values 1.09 | [78] 1.01 | [79] 1.02 | [80] 1.02 | [81] 1.01 | [82] 1.01 | [83] 1.01
